# From PubChem BioAssay (NCATS)
# Records with an inconclusive call do not appear. Values without a mark were called inactive. Active and inactive are the calls of the source. The call rests on the fitted dose curve; in most records, active means well fitted cell-killing curve with a large enough effect; inconclusive means small, poorly fitted or top-dose-only effect; inactive means flat fitted curve, though single readings scatter. Peptide text beside a SMILES is read from it.
# Assay: Cell Viability - SH-SY5Y (AID 544); further: nearly all actives have a fitted effect of over 55% in size;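 on viability change, negative = cytotoxic: 0% = DMSO alone and -100% = 100 µM tamoxifen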
# Details: SH-SY5Y neuroblastoma cell viability; series mostly up to 92.2 µM; viability change, negative = cytotoxic: at the top concentration
# Description: NIH Chemical Genomics Center [NCGC]
# NIH Molecular Libraries Screening Centers Network [MLSCN]
# National Institutes of Environmental Health Sciences [NIEHS]
# National Toxicology Program [NTP]
# We have developed a 1536-well cell-based assay for quantitative high throughput screening (qHTS) against a number of cell lines to determine in vitro cytotoxicity of small molecules. This particular assay uses the SH-SY5Y cell line which is derived from human neuroblastoma.
# NCGC Assay Protocol Summary:
# The CellTiter-Glo luminescent cell viability assay (Promega) is a homogeneous method to measure the number of viable cells in culture. The end point readout of this assay is based on quantitation of intracellular ATP, an indicator of metabolic activity, using the luciferase reaction. Luciferase catalyzes the oxidation of beetle Luciferin to oxyluciferin and light in the presence of ATP. The luminescent signal is proportional to amount of ATP present.
# Using the CellTiter-Glo luminescent cell viability assay, the amount of cellular ATP was measured in the SH-SY5Y cell line with complete culture medium following compound treatment for 40 hours. The assay was performed in opaque white Kalypsys 1536-well plates. In the screen, tamoxifen and doxorubicin were used as positive controls. Library compounds were measured for their ability to cause acute toxicity in the cell line, as reflected by a decrease in intracellular ATP levels, in a concentration-dependent manner. […] AC50 values were determined from concentration-response data modeled with the standard Hill equation.
# qHTS protocol for CellTiter Glo SH-SY5Y cellular assay
# [Step] [Parameter] [Value] [Description]
# 1. Reagent; 5 uL; 1500 SH-SY5Y cells/well
# 2. Time; 5 hr; 37 °C incubation
# 4. Controls; 23 nL; Tamoxifen 0.34 uM to 100 uM & Doxorubicin 0.02 nM to 100 uM
# 5. Time; 40 hr; 37 °C incubation
# 6. Reagent; 5 uL; CellTiter Glo reagent
# 7. Time; 20 min; Room Temperature
# 8. Detection; Luminescence; Viewlux plate reader
# Keywords: cell viability, cytotoxicity, SH-SY5Y cell line, luminescence, NTPHTS, NTPHTS_NCGC, NIEHS, EPA, DSSTox, MLSMR, MLSCN, NIH Roadmap, qHTS, NCGC
# Potency means the concentration at half of the fitted maximal effect.
SMILES,"viability change, negative = cytotoxic [%]",Potency
NS(=O)(=O)c1cc(C(=O)O)c(NCc2ccco2)cc1Cl,-21.5,–
Nc1ccc(S(N)(=O)=O)cc1,-10.3,–
CCCCC(CC)COC(=O)C(C#N)=C(c1ccccc1)c1ccccc1 (stereo unspecified),-14.1,–
CN(C)c1ccc2nc3ccc(=[N+](C)C)cc-3sc2c1,–,15.8 µM (active)
Cc1ccc(C)c(OCCCC(C)(C)C(=O)O)c1,-5.41,–
COC(=O)[C@H](Cc1ccccc1)NC(=O)[C@@H](N)CC(=O)O (H-Asp-Phe-OMe),-9.87,–
COc1c2occc2cc2ccc(=O)oc12,-2.55,–
CS(=O)(=O)OCCCCOS(C)(=O)=O,–,inactive
c1ccc2[nH]c(-c3cscn3)nc2c1,-29.8,–
CC(=O)Nc1ccc(O)cc1,-9.97,–
CCc1nc(N)nc(N)c1-c1ccc(Cl)cc1,-21,–
